Screen size: about 48,000 compounds; about 13,000 (27%) showed an effect of 50% or more. The list shows a part of the results.
system: Wolbachia pipientis; experiment: Anti-Wolbachia Cell-Based Screen; format: functional; design: scale not given: in the data most compounds retested in dose-response had high values; conditions: 5 µM

Going from `CN(CCCNC(=O)Nc1ccc(C#N)cc1)CC(F)(F)F` to `CC(C#N)CSc1ccccc1NCC(=O)NCc1ccccc1` (stereo unspecified), the “Percent Effect” value rises from 3.488% to 17.5%.

First: Cc1noc(CCNC(=O)C2CSCN2C(=O)C2CCCC2)n1 (stereo unspecified)
Second: CC(C)c1noc(CC[C@@H]2CCCN3CCCC[C@H]23)n1
The “Percent Effect” value of the first is lower: 1.723% for the first, 17.3% for the second.

Compared with `CC(C)N1CCC(CC(=O)NCC2OCCc3ccccc32)CC1` (stereo unspecified), `O=C(CCO)N[C@H]1CN(CC2CCC2)C[C@@H]1c1ccccc1` is higher in “Percent Effect” value: -17.34% for the first, 4.649% for the second.

Compared with `CC(C)(O)CN1CCN(C(=O)COCC2CC2)CC1`, `COCC(=O)N1CCC(c2nccn2CC2CC2)CC1` is lower in “Percent Effect” value: 6.995% for the first, -30.12% for the second.

First: COc1c(C)cnc(CN(C)C(=O)c2cccnc2N(C)C)c1C
Second: COc1ncccc1C(=O)N1CCn2c(COCC3CC3)cnc2C1C (stereo unspecified)
The “Percent Effect” value of the first is lower: -5.056% for the first, -2.491% for the second.

Compared with `CCOCc1cnc2n1CCN(C(=O)Cc1ccco1)C2C` (stereo unspecified), `CCOCc1cnc2n1CCN(C(=O)Cc1cccs1)C2C` (stereo unspecified) is higher in “Percent Effect” value: -11.07% for the first, 1.059% for the second.

Compared with `COCc1cnc2n1CCN(C(=O)c1cn(C)c3ccccc13)C2C` (stereo unspecified), `CCOCc1cnc2n1CCN(C(=O)c1cn(C)c3ccccc13)C2C` (stereo unspecified) is higher in “Percent Effect” value: 101.2% for the first, 101.9% for the second.

First: CC1c2ncc(COCC3CCOCC3)n2CCN1C(=O)c1ccoc1 (stereo unspecified)
Second: Cc1ncoc1C(=O)N1CCn2c(COCC3CC3)cnc2C1C (stereo unspecified)
The “Percent Effect” value of the first is higher: 2.746% for the first, -11.18% for the second.

First: COCc1cnc2n1CCN(C(=O)c1cnc3ccccc3c1)C2C (stereo unspecified)
Second: COCc1cnc2n1CCN(C(=O)c1cc3ccccc3o1)C2C (stereo unspecified)
The “Percent Effect” value of the first is lower: -17.18% for the first, -14.51% for the second.

Going from `CCOCc1cnc2n1CCN(C(=O)c1ccoc1C)C2C` (stereo unspecified) to `CCOCc1cnc2n1CCN(C(=O)c1ccccc1)C2C` (stereo unspecified), the “Percent Effect” value rises from 98.54% to 105.6%.

Compared with `COCc1cnc2n1CCN(C(=O)c1oc3ccccc3c1C)C2C` (stereo unspecified), `CCOCc1cnc2n1CCN(C(=O)c1cccc3c1OCCO3)C2C` (stereo unspecified) is higher in “Percent Effect” value: -7.418% for the first, 83.71% for the second.

Going from `c1ccc2sc(N3CCCN(c4ncnc5c4CCNC5)CC3)nc2c1` to `O=C(Nc1c(N2CCCC2)cccc1N1CCCC1)c1cnccn1`, the “Percent Effect” value rises from -7.795% to -1.067%.

Going from `CC(NCCNS(=O)(=O)c1cccc(Cl)c1)C1CCOCC1` (stereo unspecified) to `Cc1cccc(CN2CCC(NS(C)(=O)=O)CC2)n1`, the “Percent Effect” value rises from -16.43% to -9.608%.

First: CCOc1ccc(C(=O)NCc2ccnc(N3CCCC3)c2)cn1
Second: CCc1nccc(CN2CCCC(CNC(=O)c3occc3C)C2)n1 (stereo unspecified)
The “Percent Effect” value of the first is lower: -6.067% for the first, 4.372% for the second.

First: CCCN1CCN(Cc2cccc(OCC(N)=O)c2)[C@H]2CS(=O)(=O)C[C@H]21
Second: Cc1cccc(CN2CCC(c3nccn3CC(N)=O)CC2)n1
The “Percent Effect” value of the first is higher: -4.749% for the first, -14.31% for the second.

Compared with `O=C(c1ccc(Cl)cn1)N1CCC(COCc2ccccc2)C1` (stereo unspecified), `c1ccc(CCN2CCCC(c3ccnc4nccn34)C2)cc1` (stereo unspecified) is higher in “Percent Effect” value: 7.677% for the first, 130.1% for the second.

First: CN(Cc1noc(C(C)(C)C)n1)CC1CCN(CCO)CC1
Second: CC(C)(C)c1nc(CN(CCC2CCCCC2)CC(N)=O)no1
The “Percent Effect” value of the first is lower: -10.5% for the first, 228.2% for the second.

Compared with `C=C(C)CN(CC)Cc1nc(CC)no1`, `CCc1noc(CN(CCC2CCCCC2)CC(N)=O)n1` is higher in “Percent Effect” value: 1.944% for the first, 163.4% for the second.

Compared with `CC(C)c1noc(CN(CCC2CCCCC2)CC(N)=O)n1`, `CC(=O)N1CCCCCC1C1CCN(Cc2nc(C(C)C)no2)CC1.Cl` (stereo unspecified) is lower in “Percent Effect” value: 116.2% for the first, 9.412% for the second.

Going from `CCc1noc(CN(CC(=O)N2CCCCC2)c2ccc(C)cc2)n1` to `CCN1CCN(C(=O)c2cnc(Cc3c(Cl)cccc3Cl)nc2O)CC1`, the “Percent Effect” value rises from 0.4396% to 1.362%.

Compared with `CC(C(=O)NC1CCCC1)S(=O)(=O)Cc1noc(C(C)(C)C)n1` (stereo unspecified), `COCC1CCN(c2nc(C(C)(C)C)nc3c2cnn3C)C1` (stereo unspecified) is lower in “Percent Effect” value: 6.849% for the first, -4.471% for the second.

Compared with `CCC1CN(C(=O)c2cc(C(C)=O)c(C)[nH]c2=O)CCN1C(C)C` (stereo unspecified), `CCOCCn1nc(C)cc1C(=O)N1CC[C@](C)(O)C(C)(C)C1` is higher in “Percent Effect” value: 0.5617% for the first, 2.862% for the second.

Compared with `CCCN(c1ccccc1C(=O)O)S(=O)(=O)c1cccc2cccnc12`, `CC(=O)N1CC(C)CN(C(=O)c2cccnc2C)c2ccccc21` (stereo unspecified) is higher in “Percent Effect” value: -16.07% for the first, 91.16% for the second.

First: CCc1nc(N2CCN(CCOC)CC2)c2cnn(C)c2n1
Second: COCCN1CCN(c2nc(C3CCCC3)nc3c2cnn3C)CC1
The “Percent Effect” value of the first is lower: 1.381% for the first, 8.561% for the second.

Going from `CCCc1nc(N2CCCC(CCOC)C2)c2cnn(C)c2n1` (stereo unspecified) to `CCc1nc(N2CCCC(CCCOC)C2)c2cnn(C)c2n1` (stereo unspecified), the “Percent Effect” value rises from 105.9% to 108.6%.

Going from `CCCc1nc(N2CCC(CCO)CC2)c2cnn(C)c2n1` to `CCN(CCO)C(=O)C1CCC(=O)N(CCc2cccc(F)c2)C1` (stereo unspecified), the “Percent Effect” value falls from -6.253% to -9.721%.

First: Cc1noc([C@H]2C[C@H]3OCC[C@H]3N(Cc3ccc(F)cc3)C2)n1.O=C(O)C(F)(F)F
Second: O=C(Nc1cccnc1)[C@H]1CN(Cc2ccccn2)C[C@H]2OCC[C@@H]12.O=C(O)C(F)(F)F.O=C(O)C(F)(F)F
The “Percent Effect” value of the first is higher: 9.305% for the first, -14.96% for the second.

First: CCN(CC)C(=O)Cn1nc(C(C)C)c2cnn(C(C)(C)C)c2c1=O
Second: Cc1ncc(S(=O)(=O)N(CC(C)C)c2cccc(O)c2)s1
The “Percent Effect” value of the first is higher: 8.022% for the first, -3.046% for the second.

Compared with `C=C(C)CN(Cc1cccc(O)c1)C1CCC(O)CC1` (stereo unspecified), `CN(Cc1cccc(C(N)=O)c1)CC1CCCN1c1cccnn1` (stereo unspecified) is higher in “Percent Effect” value: 3.823% for the first, 103.6% for the second.

First: CCc1nc2c(N3CCC4(CC3)CNC(=O)C4)ncnc2o1
Second: CC(=O)N1CCC(c2n[nH]c3nccnc23)CC1
The “Percent Effect” value of the first is lower: 4.745% for the first, 120.8% for the second.

Going from `c1cncc(CN2CCC(c3csc4nccn34)CC2)c1` to `Cc1cccc(CN2CCC(c3csc4nccn34)CC2)n1.O=CO`, the “Percent Effect” value rises from 140.6% to 151.3%.

First: FC(F)(F)c1cc(C2CCCN(Cc3ccncc3)C2)n[nH]1 (stereo unspecified)
Second: c1cc(CN2CCCC(c3ccnc4nccn34)C2)ccn1 (stereo unspecified)
The “Percent Effect” value of the first is lower: -5.824% for the first, 150% for the second.

Compared with `Fc1ccc(OCc2nnc([C@H]3CCN(Cc4ccncc4)C3)o2)cc1`, `c1cc(CN2CCC(c3ccnc4nccn34)C2)ccn1` (stereo unspecified) is higher in “Percent Effect” value: 12.6% for the first, 128.4% for the second.

Compared with `c1cncc(CN2CCC(c3n[nH]c(C4CC4)n3)CC2)c1`, `Clc1cccnc1N1CCC(C2CCN(Cc3cccnc3)CC2)C1` (stereo unspecified) is lower in “Percent Effect” value: 10.48% for the first, -0.1569% for the second.

First: c1cc(-c2cc(C3CCN(Cc4cncnc4)C3)ccn2)ccn1 (stereo unspecified)
Second: c1cncc(CN2CCC(c3ccnc4nccn34)C2)c1 (stereo unspecified)
The “Percent Effect” value of the first is lower: -7.458% for the first, 122.6% for the second.

First: Cc1ncsc1C(=O)NC1CCN(Cc2cccnc2)CC1
Second: Clc1ccc(CN2CCC(C3CCN(Cc4cccnc4)CC3)C2)cc1 (stereo unspecified)
The “Percent Effect” value of the first is higher: 3.367% for the first, -5.932% for the second.

Compared with `Cn1c(Cn2ccnc2)nnc1C1CCCN(Cc2ccncc2)C1` (stereo unspecified), `CN(Cc1ccc(-n2ccnc2)cc1)CC1CCCN1c1cccnn1` (stereo unspecified) is higher in “Percent Effect” value: -0.06506% for the first, 126.9% for the second.

First: Cc1ccc(C)c(S(=O)(=O)NCCNc2ccc(-n3cccc3)nn2)c1
Second: Cc1cc(N(C)Cc2ncc[nH]2)nc(-c2ccccc2)n1
The “Percent Effect” value of the first is higher: 14.81% for the first, 4.008% for the second.

First: C=C(C)CN(CC)S(=O)(=O)c1cccc(F)c1C#N
Second: CCCOc1cccc(NC(=O)NC2CCc3nc(C)nn3C2)c1 (stereo unspecified)
The “Percent Effect” value of the first is higher: -7.097% for the first, -22.59% for the second.

Going from `O=C(Nc1cnccn1)[C@H]1COC[C@H]2CN(c3ncc(F)cn3)C[C@H]21` to `CC(=O)N1CC(C)CN(C(=O)c2cnccn2)c2ccccc21` (stereo unspecified), the “Percent Effect” value rises from -11.52% to 97.68%.

First: c1ccc(CCN2CCCC(c3noc(C4CC4)n3)C2)cc1 (stereo unspecified)
Second: CCn1ccnc1CN(C)C1CCCN(CCc2ccccc2)C1 (stereo unspecified)
The “Percent Effect” value of the first is lower: -7.15% for the first, 17.47% for the second.

First: O=C(Cc1ccsc1)N1CCCC(c2n[nH]c3ncccc23)C1 (stereo unspecified)
Second: O=C(Cc1ccsc1)N1CCCC(c2n[nH]c3nccnc23)C1 (stereo unspecified)
The “Percent Effect” value of the first is higher: 100.9% for the first, -11.37% for the second.

First: COCC(=O)N1CCC(c2n[nH]c3nccnc23)CC1
Second: O=C(Cc1ccsc1)N1CCC(c2n[nH]c3nccnc23)CC1
The “Percent Effect” value of the first is higher: 142.1% for the first, 72.86% for the second.

Compared with `O=C(NCCC(O)c1ccco1)c1ccco1` (stereo unspecified), `CC(=O)N1CC(C)CN(Cc2ccon2)c2ccccc21` (stereo unspecified) is higher in “Percent Effect” value: -7.433% for the first, 7.641% for the second.

Compared with `CCC(CC)NC(=O)c1cncc(Br)c1`, `CCc1nc(C)ncc1C(=O)N1CC(C)CN(C)c2ccccc21` (stereo unspecified) is lower in “Percent Effect” value: 15.73% for the first, -1.529% for the second.

First: CN1CCC(c2nnc(CN3CCC(O)CC3)n2C)CC1
Second: CN(Cc1ccc(-n2cccn2)cc1)C[C@@H]1CCCN2CCCC[C@H]12
The “Percent Effect” value of the first is lower: -6.188% for the first, 18.72% for the second.

Going from `Cc1ncsc1C(=O)N1CC(C)Sc2ccccc21` (stereo unspecified) to `CC1CN(C(=O)c2cscn2)c2ccccc2S1` (stereo unspecified), the “Percent Effect” value falls from 0.6302% to -14.12%.

First: CC(=O)N1CC(C)CN(C(=O)c2cscn2)c2ccccc21 (stereo unspecified)
Second: CC1CN(C)c2ccccc2CN1C(=O)c1cscn1 (stereo unspecified)
The “Percent Effect” value of the first is higher: 95.98% for the first, -10.99% for the second.

First: CN(C)C(=O)N1CC2(CCN(S(=O)(=O)C3CC3)CC2)c2ccccc21
Second: CN(Cc1ccccn1)CC1CCCN1c1cccnn1 (stereo unspecified)
The “Percent Effect” value of the first is lower: -5.03% for the first, 130% for the second.

Compared with `Cc1nc2ccccc2nc1CN(C)CC1CCCN1c1cccnn1` (stereo unspecified), `CN(Cc1nc(N)c2ccccc2n1)CC1CCCN1c1cccnn1` (stereo unspecified) is lower in “Percent Effect” value: 5.031% for the first, -0.6342% for the second.

Compared with `CN(Cc1ccc(-n2cccn2)cc1)CC1CCCN1c1cccnn1` (stereo unspecified), `CN(Cc1cnn(-c2ccccc2)n1)CC1CCCN1c1cccnn1` (stereo unspecified) is lower in “Percent Effect” value: 115.9% for the first, 15.2% for the second.

Going from `Cc1cnc(CN(C)CC2CCCN2c2cccnn2)cn1` (stereo unspecified) to `CCn1ccnc1CN(C)CC1CCCN1c1cccnn1` (stereo unspecified), the “Percent Effect” value rises from -5.64% to 7.087%.

Going from `Cc1noc(C)c1CN(C)CC1CCCN1c1cccnn1` (stereo unspecified) to `COc1ccc(CN(C)CC2CCCN2c2cccnn2)cc1F` (stereo unspecified), the “Percent Effect” value rises from -0.05919% to 12.57%.
